Screening data from PubChem.
Most compounds without a hit are left out; they make up all but 19% or so of the library.
IL1B secr inh: inhibitors of inflammasome signaling (IL-1 beta secretion) | THP-1 LPS/ATP IL-1B secretion, AlphaLISA, 16 h; stronger effect = lower value | activity change, % at 57.5 µM | 360,000 compounds, 4.7% hits; in the data active = activity change below about -50%; inconclusive = mostly about -30% to -49%
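Secreted IL-1B measured by AlphaLISA bead assay after 16 h compound exposure of THP-1 cells; compounds (final up to 57.5 uM) added 1 h before LPS (250 ng/mL) and ATP (1.25 mM) stimulation; lower signal means less secretion.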
DT40 TDP1 CPT: DT40-hTDP1 cell growth loss with CPT; chicken DT40 Tdp1-/-;hTDP1 cells + 20 nM CPT, ATP luminescence, 48 h; Potency, µM (doses to about 46.2 µM), actives largely listed as inhibitors; 420,000 compounds, 12% hits; AID 686979; also: nearly all actives have a fitted effect of over 55% in size
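Cell growth measured by CellTiter-Glo luminescence after a minimum 48 h, 37 C compound exposure with 20 nM CPT in Tdp1-knockout DT40 cells stably expressing hTDP1, seeded 400/well; qHTS titration format.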
DT40 TDP1 no CPT: qHTS for Inhibitors of human tyrosyl-DNA phosphodiesterase 1 (TDP1): qHTS in cells in absence of CPT | DT40 Tdp1-/- hTDP1 cells, no CPT, ATP luminescence, 48 h | Potency, µM (top dose mostly 46.2 µM), actives largely listed as inhibitors | 420,000 compounds, 15% hits | AID 686978, 2013; also: nearly all actives have a fitted effect of over 55% in size
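Growth of hTDP1-complemented DT40 Tdp1-knockout cells is measured by ATP luminescence after at least 48 hr compound exposure at 37 °C, with DMSO substituting for the 20 nM CPT used in the parallel screen.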
HT1080NT lethal: kills 2HG-producing HT-1080-NT fibrosarcoma cells | HT-1080-NT fibrosarcoma viability, CellTiter-Glo ATP luminescence, 48 h | Potency, µM (highest dose often 46.1 µM), usual class: cytotoxic | 360,000 compounds, 1.6% hits | AID 686970;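 also: NT is the 2HG producing partner of a matched IDH1 knockdown line; nearly all actives have a fitted effect of over 55% in size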
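Compounds were tested in concentration-response format on HT-1080-NT cells for 48 hours at 37 degrees C. Cell viability came from CellTiter-Glo luminescence; curves were classified by r2, response magnitude and activity.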
ELG1 repair inh: blocks ELG1-dependent DNA repair in HEK293T cells; HEK293T ELG1-luciferase reporter, luminescence, 16 h; DNA damage induced by 5-fluorouridine; Potency, µM (series often up to 46.1 µM), most hits filed as inhibitors; 330,000 compounds, 2.3% hits; also: nearly all actives have a fitted effect of over 55% in size
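HEK293T cells expressing luciferase-tagged ELG1 (2,000/well) received 5-Fluorouridine plus compound or DMSO for 16 hr at 37 °C. Luciferase was read by ONE-Glo luminescence after 30 min at room temperature.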
HT1080 IDH1KD tx: toxicity to HT-1080 IDH1 knockdown cells (counter line); HT-1080 IDH1 knockdown viability, ATP luminescence, 48 h; Potency, µM (highest dose often 46.1 µM), most hits filed as cytotoxic; 360,000 compounds, 2% hits; AID 686971
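% activity derives from luminescence (CellTiter-Glo), normalised to DMSO and no-cell wells. HT-1080-IDH1KD cells, 750/well, had 48 h compound exposure at 37 °C.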
Hits are given with their value; . = inactive; ? = inconclusive; / = not tested or not shown; [ ] = another dose, or the depositor's remark. Unless noted, calls follow the shape of the dose curve; as a rule, active = well fitted curve in the direction sought with a large enough effect; inconclusive = small, poorly fitted or top-dose-only effect, or another doubt; inactive = no such curve, though single readings can be large; an effect the other way counts as inactive or inconclusive.

SMILES	IL1B secr inh	DT40 TDP1 CPT	DT40 TDP1 no CPT	HT1080NT lethal	ELG1 repair inh	HT1080 IDH1KD tx
Nc1nc(SCC(=O)Nc2ccccc2)nc2nc3c(cc12)CCCC3	-52	.	13µM	?	?	?
Cc1cc(C)cc(OC(C)C(=O)Nc2ccc(S(=O)(=O)Nc3cc(C)nc(C)n3)cc2)c1 (stereo not drawn)	.	.	.	.	.	.
O=C(NC(c1ccc(-c2ccccc2)cc1)c1cnccn1)C1CCN(Cc2cccc(C(F)(F)F)c2)CC1 (stereo not drawn)	-63	26µM	18µM	.	/	?
COc1ccc([C@H]2CC(=O)C[C@@H](CCn3cccn3)O2)cc1	.	.	.	.	/	.
COc1ccccc1CNc1nc(NC(C)C)nc2cc(-c3ccccc3)sc12	-115	2.6µM	4.1µM	?	/	?
O=C(/C=C/c1ccncc1)c1cc(Cl)ccc1O	-67	.	?	.	.	.
CCO[C@@H]1OC(C(=O)NCc2nc3ccccc3[nH]2)=C[C@H](c2ccc(C(F)(F)F)cc2)[C@H]1CCCO	-64	?	?	.	?	.
COc1ccc(CN(Cc2ccccc2)C(=O)COC(C)=O)cc1COc1ccc(NC(C)=O)cc1	/	?	?	.	/	.
CCn1c2ccccc2c2cc(NC(=O)c3ccc(C)c([N+](=O)[O-])c3)ccc21	.	5.8µM	3.3µM	.	?	.
O=C(c1ccccc1)N(Cc1ccco1)Cc1cccs1	/	?	13µM	/	/	/
COc1ccccc1CNC(=O)C1CCN(Cc2cc3ccccc3n2Cc2cccc(C)c2)CC1	/	13µM	18µM	/	/	/
Cc1ccc2cc(CCNC(=O)c3cccs3)c(=O)[nH]c2c1	.	.	?	.	?	.
O=C(c1cnn2cccnc12)N1CCOc2ccc(C(O)C(c3ccccc3)c3ccccc3)cc2C1 (stereo not drawn)	/	.[9.04 µM]	?	/	/	/
COc1ccc(-c2c(-c3ccc4c(c3)OCO4)c3ccccc3n2C)cc1	.	?	?	.	/	.
COc1ccc(Cl)cc1NC(=O)CSc1nnc(-c2ccco2)o1	.	.	.	.	.	.
COc1ccc(-c2cc3nc(CCl)[nH]c(=O)c3s2)cc1	.	4.6µM	4.1µM	16µM	?	16µM
Cn1c(=O)oc2cc(S(=O)(=O)CCC(=O)N3CCN(c4cccc(Cl)c4)CC3)ccc21	/	18µM	12µM	/	/	/
Brc1ccc(C2=Nc3cccc4cccc(c34)N2)o1	.	6.51µM	8.2µM	.	?	.
Clc1nc(NCc2cccs2)c2[nH]cnc2n1	/	13µM	11µM	/	/	/
COc1ccccc1/C=C1/C(=O)N(c2cc(C)cc(C)c2)C(c2cccc([N+](=O)[O-])c2)S1(=O)=O (stereo not drawn)	.	.	?	.	.	.
CCc1nc2ccc(C(=O)NCc3ccc4c(c3)OCO4)cn2c1N(C)Cc1ccc(OC)cc1	.	18µM	23µM	.	/	.
CCOc1ccc(NC(=O)CC2C(=O)OCCN2CC)cc1 (stereo not drawn)	/	8.2µM	?	/	/	/
O=C(C1CCC(=O)N(C2CCCC2)C1)N1CCN(c2ccccc2Cl)CC1 (stereo not drawn)	.	.	.	.	.	.
Cc1cc(C)c2nc(N3CCC(C(=O)N4CCN(c5ncccn5)CC4)CC3)sc2c1	-78	16µM	?	.	?	.[9.24 µM]
Cn1cnc([N+](=O)[O-])c1Oc1ccccc1	?	18µM	?	.	.	.
SMILES	IL1B secr inh	DT40 TDP1 CPT	DT40 TDP1 no CPT	HT1080NT lethal	ELG1 repair inh	HT1080 IDH1KD tx
CC(C)C[C@@]12C(=O)N(c3ccc(Br)cc3)C(=O)N1[C@H](c1ccc(Br)cc1)[C@@H]1C(=O)N(C(C)(C)C)C(=O)[C@@H]12	.	?	?	.	.	.
CC(C)Oc1ccc(CNC(=O)c2ccc(Cn3c(=O)c4cccn4c4cccnc43)cc2)cc1	/	?	0.461µM	/	/	/
NS(=O)(=O)c1ccc(CCNC(=O)CN2CCN(c3ccc(F)cc3)CC2)cc1	.	?	?	.	.	.
Cc1cc(OCc2cccc(Cl)c2)c(C)cc1CN1CCOCC1	.	18µM	?	.	?	.
Cc1ccc2[nH]cc(/C=C/c3cc[n+](C)cc3)c2c1	.	4.1µM	2.6µM	?	?	?
CCCCCn1nnc2c(=O)oc3ccccc3c21	.	.	.	.	.	.
O=C(Nc1ccc(Br)cc1)c1cccn1-c1ncc(C(F)(F)F)cc1Cl	.	16µM	?	?	.	11µM
O=C(Nc1ccc(N2CCOCC2)cc1)c1cc2c(s1)CCCC2	-79	?	?	.	.	?
c1cncc(CNc2ncnc3ccc(-c4ccoc4)cc23)c1	/	10µM	?	/	?	/
CCN(CC(=O)Nc1c(F)cccc1F)C(=O)C1CCN(S(=O)(=O)c2ccc(C)cc2C)CC1	.	.	.	.	.	.
O=C(NCc1ccc2[nH]c3c(c2c1)CCCC3)c1ccc(S(=O)(=O)N2CCOCC2)cc1	.	.	?	.	?	.
CCCN(CCC)C1=CC(=[N+]2CCCC2)CC(C)(C)C1	?	0.21µM	0.13µM	2.1µM	?	2.3µM
COC(=O)C1=C(C)NC(C)=C([N+](=O)[O-])[C@@H]1c1ccccc1C(F)(F)F	/	29.9µM	29.9µM	/	/	/
CCC(O)CC(C(=O)NNc1ccccc1)C(=O)NNc1ccccc1 (stereo not drawn)	.	.	.	2.6µM	?	5.8µM
C[C@@H]1O[C@@H](OCCC(=O)O)[C@H](O)C[C@H]1O	.	.	.	.	?	.
CCCc1nn2c(=O)cc(COC(=O)c3cccc(NC(=O)COc4ccc(F)cc4)c3)nc2s1	/	.	.	/	/	/
CCc1csc(CNC(=O)C2CCC(=O)N(Cc3cccc(F)c3)C2)n1 (stereo not drawn)	.	.	.	.	.	.
Clc1cccc(-c2nn3c(-c4ccncc4)nnc3s2)c1	/	/	/	/	.	/
COc1ccc(-n2ncc3c(NCc4ccco4)ncnc32)cc1	.	.	.	.	?	.
OC1(c2cccs2)CN(c2ccccc2)C2=[N+]1CCCC2 (stereo not drawn)	-87	.	.	.	.	.
CC(=O)C1=CCC(c2ccc(Cl)c(Cl)c2)N(S(=O)(=O)c2ccc(C)cc2)C1 (stereo not drawn)	-83.8	?	14.6µM	?	/	?
O=C(Cc1c(F)cccc1Cl)N1CCN(S(=O)(=O)c2cccs2)CC1	.	.	.	.	.	.
NS(=O)(=O)c1ccc(CCNC(=O)c2ccc(Cl)s2)cc1	.	.	.	.	.	.
